# Measurements taken from PubChem BioAssay AID434992 (The Scripps Research Institute Molecular Screening Center, 2010).
# The source made the active and inactive calls. The rule behind the calls is not given here.
# Assay: PubChem AID 434992
# Conditions: HT29 viability, CellTiter-Glo ATP luminescence; series mostly up to 40 µM
compound,measurement,value
FC(F)(F)c1ccc2c(c1)Nc1ccccc1S2,outcome,inactive
